Results as given in PubChem BioAssay (NCI).
About 83,000 compounds went through this panel and 20% of them were active in at least one assay; those are over-represented in the sample as a whole.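 Results are percent growth after 48 hours of single-concentration exposure. 100 means growth as in untreated cells, lower positive values show inhibition; negative values down to -100 show cell death.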 Active and inactive are the calls of the source.

tested on: CAKI-1 renal; assay: NCI-60 one-dose screen, 48 h (100 = growth as untreated, 0 = no growth, -100 = all killed); details: 10 µM unless noted
Description: Growth inhibition of the CAKI-1 human tumor cell line is measured as a screen for anti-cancer activity. Cells are grown in 96 well plates and exposed to the test compound for 48 hours. Compounds are tested at a single concentration, which is 10^-5 M for most compounds. The reported endpoint is percent growth (GI% or GIPRCNT), where numbers from 0 - 100% represent growth inhibition, and numbers from -100% - 0 represent cell death. For example, a value of 40 represents 60% growth inhibition. A value of 0 means no net growth occurred over the course of the experiment. A value of -40 indicates 40% of cells at the beginning of the experiment died by the end of the experiment. A value of -100 means all cells are dead at the end of the experiment.
NCI-60 Human Tumor Cell Lines Screen was performed using the standard one-dose NCI protocol, which is described in more detail at https://dtp.cancer.gov/discovery_development/nci-60/default.htm.
Compounds with GIPRCNT values below 10 were considered active. Activity score was based on GIPRCNT using the following formula: […]
Score is 0 for GIPRCNT values of 100 or above, 50 for GIPRCNT values of 0, and 100 for GIPRCNT values of -100.

Row | SMILES | growth
1 | Oc1c(Cl)cc(Cl)c2ccc(Cn3cc(-c4ccc(C(F)(F)F)cc4)nn3)nc12 | 21% (inactive)
2 | CC[C@@H](C(=O)[C@@H](C)[C@@H](O)[C@H](C)[C@@H]1O[C@@H]([C@@H](CC)C(=O)NCCc2ccc(F)cc2)CC[C@@H]1C)C1O[C@]2(C=CC(=O)[C@]3(CC[C@@](C)([C@H]4CC[C@](O)(CC)[C@H](C)O4)O3)O2)[C@H](C)C[C@@H]1C (stereo not given in full) | 14.2% (inactive)
3 | CCCCCCC1(C)NCCO1 (stereo not given) | 92.9% (inactive)
4 | O=C1COCCN1c1ccc(Nc2nc(Cl)nc(OCc3cn(Cc4ccccc4)nn3)n2)cc1 | 84.4% (inactive)
5 | COC1C[C@H](O[C@@H]2C[C@H](O[C@@H]3C[C@H](O[C@@H]4C(=O)c5c(cc6cc(O[C@H]7C[C@@H](O[C@H]8C[C@@H](O)[C@H](O)C(C)O8)[C@H](O)C(C)O7)c(C)c(O)c6c5O)C[C@H]4C(OC)C(=O)[C@@H](O)[C@@H](C)O)OC(C)[C@H]3O)OC(C)[C@@H]2O)OC(C)[C@@H]1O (stereo not given in full) | 28.6% (inactive)
6 | Cc1c(-c2nc3ccc(F)cc3c(=O)[nH]2)c2ccccc2n1C | 40.8% (inactive)
7 | Cc1ccc(Cc2cnc(NC(=O)c3cc(Br)cs3)s2)cc1 | 53.9% (inactive)
8 | O=S(=O)(NCCNc1cc(-c2c(-c3cccc(O)c3)nc3sccn23)ccn1)c1ccc(C(F)(F)F)cc1 | 29.3% (inactive)
9 | CCCCC(=O)c1ccco1 | 90.2% (inactive)
10 | CCCCC[C@@H]1Cc2cc(O)c(C(=O)O)c3c2[C@H](C[C@]2(OC[C@@H](CC(=O)[C@@](C)(CC)C(=O)OC)[C@@H]2C)O3)O1 | 99.9% (inactive)
11 | Cc1ccc(-c2nc3nc(-c4ccccc4)nc(N4CCNCC4)c3o2)cc1 | -99% (active)
12 | N#Cc1c(N)nnn1Cc1cc(=O)oc2c1ccc1ccccc12 | 98% (inactive)
13 | O=C1/C(=C\c2cn(-c3ccccc3)nc2-c2ccc(-c3cccs3)cc2)CCc2ccccc21 | 41.2% (inactive)
14 | CC(=O)N(N=Nc1ccccc1)c1cccc2ccccc12 | 31.8% (inactive)
15 | CCCNC(=O)Oc1ccc(/C(=C(/C)Cc2ccc(OC)cc2)c2ccc(OCCCN(C)C)cc2)cc1 | 101% (inactive)
16 | CN1CCN(Cc2ccc3c(NNC(=O)c4ccccc4)nc4cc(F)ccc4n23)CC1 | 11.8% (inactive)
17 | O=C1CC(N2C(=O)/C(=C/C(Cl)=C\c3ccc([N+](=O)[O-])cc3)SC2=S)C(=O)N1c1ccc(Cl)cc1 (stereo not given) | 23.5% (inactive)
18 | OCCOCCN(Cc1ccccn1)Cc1cc(I)cc(I)c1O | 23.7% (inactive)
19 | CCOP(=O)(OCC)c1nc(-c2ccccc2)oc1NCc1cccnc1 | 97.3% (inactive)
20 | O=CC1(C2(C=O)c3ccccc3-c3ccccc32)c2ccccc2-c2ccccc21 | -78.2% (active)

Row | SMILES | growth
21 | CC1(C)CC2=C3C=C[C@@H]4[C@@]5(C)CCC(=O)C(C)(C)[C@@H]5CC[C@@]4(C)[C@]3(C)CC[C@@]2(C(=O)O)CC1=O | 52.3% (inactive)
22 | O=[N+]([O-])C1C(c2ccccc2)C12c1ccccc1-c1ccccc12 (stereo not given) | 34.6% (inactive)
23 | O=C(Cn1c(=O)sc2nc3ccccc3nc21)Nc1ncc(Cc2cccc(Cl)c2Cl)s1 | 71.7% (inactive)
24 | O=C(CSc1nc2sc3c(c2c(=O)n1-c1ccccc1)CCCCC3)N/N=C/c1ccc(F)cc1 | -13.7% (active)
25 | CCOC(=O)c1cc(C(=O)c2cc(OC)c(OC)c(OC)c2)n2ccc(-c3ccncc3)cc12 | 84.5% (inactive)
26 | Fc1ccc2[nH]cc(-c3nonc3-c3c[nH]c4ccc(Br)cc34)c2c1 | 12.4% (inactive)
27 | COC(=O)c1c2c(c(C)[n+]([O-])c1C)C(=O)C=C(NCc1ccc(Br)cc1)C2=O | -25.7% (active)
28 | Cc1ccc(-c2nc(/C=C3/C(=O)Nc4ccccc43)c3ccccn23)cc1 | 48.8% (inactive)
29 | Cc1nn(-c2ccccc2)c(Oc2ccccn2)c1-c1nc2ccccc2s1 | 82.3% (inactive)
30 | Nc1ncnc2c1N=C(c1ccc3c(c1)OCO3)CC(c1cccc(Nc3ccnc4cc(Cl)ccc34)c1)N2 (stereo not given) | 53.4% (inactive)
31 | O=C(Nn1c2c(sc1=Nc1ccccc1)C(=O)c1ccccc1C2=O)c1cc2ccc1CCc1ccc(cc1)CC2 | 32.1% (inactive)
32 | CC(=O)N1N=C(c2ccc(Nc3nc(Nc4ccc(Cl)cc4)nc(Nc4ccc(Cl)cc4)n3)cc2)CC1c1ccco1 (stereo not given) | 86.8% (inactive)
33 | Cc1nc(N2CCOCC2)sc1S(N)(=O)=O | 96.9% (inactive)
34 | O=S(=O)(Nc1ccccc1)c1ccc(C2CC3(Cl)C(Cl)=C(Cl)C2(Cl)C3(Cl)Cl)cc1 (stereo not given) | -19.8% (active)
35 | COC(=O)c1c2c(c(C)[n+]([O-])c1C)C(=O)C(NCc1ccc(Cl)cc1)=CC2=O | 76.3% (inactive)
36 | CN1C(=O)N(C)C2Nn3c(s/c(=C\c4ccc(C(F)(F)F)cc4)c3=O)=NC21 (stereo not given) | 82.7% (inactive)
37 | C/C(=N\NC(=O)c1ccccc1O)c1cccc(/C(C)=N/NC(=O)c2ccccc2O)n1 | 14.5% (inactive)
38 | O=C1CNC(c2ccccc2)C(c2ccccc2)N1 (stereo not given) | 81.2% (inactive)
39 | CCN(CC)CCNC(=O)c1cn2ncnc(Oc3ccc(NC(=O)Nc4ccc(Cl)c(C(F)(F)F)c4)c(F)c3)c2c1C | 39.6% (inactive)
40 | O=C(Nc1ccc(NC(=O)c2cc(=O)[nH]c3ccccc23)cc1)Nc1cccc(C(F)(F)F)c1 | 71.5% (inactive)
